Screens as filed in PubChem.
SARS PLpro yeast – inhibitors of SARS-CoV papain-like protease in yeast; S. cerevisiae expressing SARS-CoV PLpro, growth rescue; Potency, µM (series often up to 32.9 µM), usual class: activators; actives 0.19% (n = 330,000); AID 485353; calls by dose curve; further: nearly all actives have a fitted effect of over 55% in size
Sm TGR block – inhibitors of Schistosoma mansoni thioredoxin glutathione reductase. Q962Y6. purified TGR, DTNB reduction, TNB absorbance 405 nm. Potency, µM (top dose mostly 114 µM), hits mostly inhibitors. AID 485364. actives 3% (n = 360,000); active means well fitted inhibition curve with a large enough effect; inconclusive means small, poorly fitted or top-dose-only effect; inactive means no such curve, though single readings can be large or run the other way; further: nearly all actives have a fitted effect of over 60% in size
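First, TGR (20 nM dispensed) and NADPH were mixed with compound. Second, a 15 min room-temperature incubation followed. Third, further NADPH and then DTNB were added to start the reaction. Finally, TNB absorbance was monitored kinetically.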
A number is an active result; . = inactive; ? = inconclusive; / = no result shown. Compounds with a hit are over-represented: about 3% of the library has one in this group of screens.

SMILES | SARS PLpro yeast | Sm TGR block
CC(=O)Nc1cccc(NC(=O)CSc2ccc(-c3ccccn3)nn2)c1 | ? | .
O=C(O)C1=C[C@@H](c2ccc(C(F)(F)F)cc2)C[C@@H](OCc2ccc(CO)cc2)O1 | . | 40µM
COc1cc2c(cc1OC)CN(Cc1cc(OC)c(O)c(OC)c1)CC2 | . | 8.91µM
CCOC(=O)C1CCN(C(C)C(=O)c2c[nH]c3ccccc23)CC1 (centres undefined) | . | .
COc1ccc(CCNc2nc3cc(OC)c(OC)cc3c3nc(-c4ccccc4)nn23)cc1OC | / | .
Cc1ccccc1S(=O)(=O)Cc1ccc(C(=O)O)o1 | . | .
C#CCNC(=O)C1=C[C@@H](c2ccc(C(F)(F)F)cc2)C[C@@H](OCCCCO)O1 | . | 22µM
O=C(COc1ccc(S(=O)(=O)N2CCCC2)cc1)N1CCCCC1 | . | .
CCOc1ccc(/C=C/C2=CC(C)(C)NC(=S)N2)cc1 | . | 8.9µM
COc1ccccc1C(=O)NC1(C(F)(F)F)C(=O)Nc2c1c(=O)[nH]c(=O)n2-c1ccc(F)cc1 (centres undefined) | / | .
O=C1ON=C(c2ccccc2)/C1=C/c1ccc(O)c(O)c1 | . | 5µM
CCOC(=O)C1CCN(S(=O)(=O)c2cc(-c3cc(C)no3)ccc2OC)CC1 | / | .
CC1CCC(NC(=O)c2ccc(CS(=O)(=O)c3ccc(Cl)cc3)o2)CC1 (centres undefined) | / | .
CCOC(=O)c1c(C)[nH]c(C)c1S(=O)(=O)N(C)CC(=O)Nc1ccc(C)cc1Br | / | .
O=C1NC(c2ccccc2Br)=N/C1=C\c1ccco1 | . | 40µM
CCc1cccc(NC(=O)Cn2c(=O)n(CC3CCC(C(=O)NCCc4ccccc4)CC3)c(=O)c3ccccc32)c1 (centres undefined) | / | .
CC(=O)NC(c1ccco1)c1cc(Br)c2cccnc2c1O (centres undefined) | . | ?
O=C(CSc1nncn2c1cc1occc12)Nc1ccccc1C(F)(F)F | / | .
O=c1c(-c2ccco2)[n+]([O-])c2ccccc2n1OCc1ccccc1[N+](=O)[O-] | . | 15.8µM
COc1ccc(C2C(C#N)=C(N)Oc3n[nH]c(C)c32)cc1CSc1ccccn1 (centres undefined) | . | .
O=C1S/C(=C/c2ccc(N3CCOCC3)o2)C(=O)N1Cc1c(F)cccc1Cl | . | ?
O=C(N/N=C/C1CC=CCC1)c1ccccc1O (centres undefined) | . | .
COc1ccccc1CN1C[C@@H]2C[C@@H](c3ccccc3C)N3CCC[C@@]23C1=O | . | .
COc1ccc(N=Cc2c(O)c3ccccc3n2C(C)=O)cc1 | . | 28µM
CCC1CN(C(=O)N2CCC(C(=O)NCCC3=CCCCC3)CC2)c2cc(C)ccc2O1 (centres undefined) | / | .
SMILES | SARS PLpro yeast | Sm TGR block
CN(CCc1ccccn1)C(=O)Nc1ccc(Cl)cc1 | / | .
Cc1ccc(CS(=O)Cc2ccc(C(=O)NC3CCCCCC3)o2)cc1 (centres undefined) | . | ?
CCC(C)NC(=O)CS(=O)Cc1nc(-c2cccc(OC)c2)oc1C (centres undefined) | . | 28µM
CCCCN(CCCC)CCCNC(=O)c1cc(-c2ccc(Cl)s2)nc2ccccc12 | / | .
Cc1ccc(C)c(N2CCN(C(=O)c3cccn3-c3nnc(N4CCCCC4)s3)CC2)c1 | / | .
Nc1nc(N2CCN(C(=O)c3ccco3)CC2)nc2ccc(Br)cc12 | . | 45µM
Cc1cccc(-n2nnc(-c3nc(-c4cccs4)no3)c2N)c1 | / | .
COc1ccc(S(=O)(=O)NCC(c2ccco2)N2CCN(c3ccccc3F)CC2)cc1OC (centres undefined) | / | .
COc1ccc(C)cc1NC(=O)NCc1ccc2c(c1)CCN2C(=O)c1ccccc1 | / | .
CCC(=O)Nc1ccc(S(=O)(=O)NCc2cccn2Cc2cccc(C)c2)cc1 | / | .
Cc1cc(NC(=O)CSc2nnc(-c3ccc(Br)o3)n2Cc2ccccc2)no1 | . | .
CCc1ccc(NC(=O)Cn2c(=O)n(Cc3ccc4c(c3)OCO4)c(=O)c3oc4ccccc4c32)cc1 | / | .
Cc1ccc2[nH]c3c(c2c1)CN(C(=O)CN1CC(C)OC(C)C1)CC3 (centres undefined) | . | 40µM
c1ccc(-c2ccncc2)cc1 | . | /
COc1ccccc1CNC(=O)CCc1c(C)nn(-c2ccc(N3CCCC3)nn2)c1C | / | .
COc1ccc2cc(CCNC(=O)c3ccc(Br)o3)c(=O)[nH]c2c1 | . | ?
COc1ccc(NC(=O)CSC2=Nc3ccccc3C3=NC(CC(=O)NCc4ccc5c(c4)OCO5)C(=O)N23)cc1 (centres undefined) | / | .
Cc1ccc(-c2nnc3ccccc3c2C(=O)Nc2ccccc2F)cc1 | / | .
CS(=O)(=O)N(CC(=O)NCCSc1ccccc1)c1cc(C(F)(F)F)ccc1Cl | / | .
CC12CCC(C(=O)N(CSC(=S)N/N=C\c3ccccc3)C1=O)C2(C)C (centres undefined) | 10µM | 4.5µM
CC(C)Oc1ccc(C(=O)N2CCN(CCc3ccccn3)CC2)cc1 | / | .
CC1CN(c2ccc([N+](=O)[O-])cc2F)CCN1C(=O)c1ccco1 (centres undefined) | . | .
COc1ccc(NC(=O)c2ccc(-n3c(C)ccc3C)cc2)c(OC)c1 | . | 28µM
O=C(O)/C=C/C(=O)Nc1ccccc1C(=O)Nc1ccccc1 | . | 35µM
COc1ccc(NC(=O)c2ccc3c(=O)n4nc(Nc5cc(C)ccc5C)sc4nc3c2)cc1 | / | .
O=C(CCl)Nc1cc(-c2ccccc2)nn1-c1ccccc1 | . | 12.6µM
COc1cccc(CNC(=O)N2CCC(CN3CCC(C)CC3)CC2)c1 | / | .
COc1ccc(NC(C)=[N+](C)CCNS(=O)(=O)c2ccc(Cl)cc2)cc1 | . | 35µM
